SMILES strings stand for the structures. Where a name gives a salt, the structure may show the parent alone.

The test deals with thyroid hormone receptor (endogenous TRα and TRβ). Details: species or system GH3-TRE-Luc (rat pituitary); GH3-TRE-Luc luciferase reporter, antagonist mode against 1 nM T3, loss of signal, qHTS. Particulars: antagonist mode, 1 nM T3, no GH3 cytotoxicity hit, read-out: Average AC50 (uM) GH3-TRE-Antag.
With `C[C@H](CN1CCOCC1)C(C(=O)N1CCCC1)(c1ccccc1)c1ccccc1` [Dextromoramide tartrate], the concentration at half-maximal activity (AC50) came out at 56.7 µM.
`C[C@]12CC[C@H]3[C@@H](CCC4=CC(=O)CC[C@@]43C)[C@@H]1CC[C@@H]2O` [Testosterone]: the AC50 was 59 µM.
`CC(C)(C)c1ccccc1OP(=O)(Oc1ccccc1)Oc1ccccc1` [tert-Butylphenyl diphenyl phosphate]: the AC50 came out at 88.4 µM.
In the case of `COP(=S)(OC)SCN1C(=O)c2ccccc2C1=O` [Phosmet] it was greater than 50 µM; in that of `O=[N+]([O-])c1cccc2cccc([N+](=O)[O-])c12` [1,8-Dinitronaphthalene], 49.5 µM.
In the case of `CC(=O)O[C@H]1CC[C@@]2(C)C(=CC[C@@H]3[C@@H]2CC[C@]2(C)C(=O)CC[C@@H]32)C1` [Dehydroepiandrosterone acetate] it was 17.4 µM; in that of `CCOP(=S)(OCC)Oc1ccc(Cl)cc1Cl` [Dichlofenthion], 71.5 µM; in that of `C[C@]12CCC(=O)C[C@@H]1CC[C@@H]1[C@@H]2CC[C@@]2(C)[C@H]1CC[C@]2(C)O` [Mestanolone], 10.8 µM.
`C[C@@H]1[C@H]2Cc3ccc(O)cc3[C@]1(C)CCN2C` [(-)-Metazocine fumarate (1:1)]: the AC50 is 50.6 µM.
Take `OCC(c1ccc(Cl)cc1)c1ccc(Cl)cc1` [2,2-Bis(4-chlorophenyl)ethanol]: the AC50 amounted to 46.2 µM.
In the case of `CCOP(=S)(OCC)SC(CCl)N1C(=O)c2ccccc2C1=O` (stereo not shown) [Dialifor] it was greater than 90 µM; in that of `COP(=O)(OC)O/C(=C\Cl)c1cc(Cl)c(Cl)cc1Cl` [Z-Tetrachlorvinphos], 37.7 µM; in that of `CCOP(=O)(OCC)O/C(=C\Cl)c1ccc(Cl)cc1Cl` [Chlorfenvinphos], greater than 50 µM.
Turning to `CC(C)NC(C)Cc1ccc(I)cc1` (stereo not shown) [Iofetamine hydrochloride], the AC50 was 22.3 µM.
On to `CC(C)=CCN1CC[C@]2(C)c3cc(O)ccc3C[C@H]1[C@H]2C` [(+)-Pentazocine succinate], for which the AC50 stood at 37.2 µM.
As for `CC(C)=CC1C(C(=O)OCN2C(=O)C3=C(CCCC3)C2=O)C1(C)C` (stereo not shown) [Tetramethrin], the figure is greater than 50 µM.
In the case of `CCCSP(=S)(OCC)Oc1ccc(Cl)cc1Cl` (stereo not shown) [Prothiofos] it was 86.7 µM; in that of `COC1=CC=C2[C@H]3Cc4ccc(OC)c5c4[C@@]2(CCN3C)[C@H]1O5` [Thebaine], greater than 20 µM.
In the case of `CN1C[C@H](C(=O)N[C@]2(C)O[C@@]3(O)[C@@H]4CCCN4C(=O)[C@H](Cc4ccccc4)N3C2=O)C=C2c3cccc4[nH]cc(c34)C[C@H]21` [Ergotamine D-tartrate], the AC50 stood at 36.2 µM.
For the compound `CCOP(=S)(OCC)SCSP(=S)(OCC)OCC` [Ethion], the AC50 came to 71.9 µM.
In the case of `CNC(=O)Oc1cccc(N=CN(C)C)c1` [Formetanate hydrochloride] it was 70.8 µM.
As for `CCOP(=S)(OCC)Oc1ccc2c(C)c(Cl)c(=O)oc2c1` [Coumaphos], the AC50 was greater than 50 µM.
For the compound `CCc1cc2c(s1)-n1c(C)nnc1CN=C2c1ccccc1Cl` [Etizolam], the AC50 was greater than 50 µM.
For `O=P(Oc1ccccc1)(Oc1ccccc1)Oc1ccccc1` [Triphenyl phosphate], the AC50 was greater than 90 µM.
Consider `COc1ccc2c(c1)[C@]13CCCC[C@@H]1[C@H](C2)N(C)CC3` [Dextromethorphan hydrobromide monohydrate], for which the half-maximal activity concentration (AC50) stood at 21.1 µM.
In the case of `CCOP(=S)(OCC)SCSC(C)(C)C` [Terbufos] it was 85 µM; in that of `O=[N+]([O-])c1ccc(Oc2ccc(C(F)(F)F)cc2[N+](=O)[O-])cc1` [Fluorodifen], greater than 90 µM.
In the case of `CC(=O)[C@H]1CC[C@H]2[C@@H]3CC[C@@H]4C[C@H](O)CC[C@]4(C)[C@H]3CC[C@]12C` [Eltanolone] it was 13.6 µM.

Broadly, the AC50 is the midpoint of the concentration-response curve, whichever way the signal moves.

These data come from article PMC6792352, “Limited Chemical Structural Diversity Found to Modulate Thyroid Hormone Receptor in the Tox21 Chemical Library” (Environmental Health Perspectives, 2019).
